We go through 70 compounds from PubChem BioAssay AID1466 (National Center for Advancing Translational Sciences (NCATS), 2008).

The campaign covered roughly 200,000 compounds. About 10 (0.005%) were called active. About 8% were inconclusive and are not listed. The call rests on the fitted dose curve; in most records, active means well fitted inhibition curve with a large enough effect; inconclusive means small, poorly fitted or top-dose-only effect, or effect the other way, or another doubt; inactive means no such curve, though single readings can be large or run the other way. Only a sample is shown.

The experiment has as its target Lysosomal alpha-glucosidase (Homo sapiens) (UniProt P10253). Put plainly: qHTS Assay for Inhibitors of Human alpha-Glucosidase as a Potential Chaperone Treatment of Pompe Disease.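 Further: plate controls were uninhibited enzyme wells for no effect and no-enzyme background for full effect.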 The following applies: purified human GAA, 4-MU-alpha-glucoside fluorescence; series mostly up to 76.9 µM; activity change, negative = inhibition: at the top concentration. The source says: NIH Chemical Genomics Center [NCGC] NIH Molecular Libraries Probe Production centers Network [MLPCN] MLPCN Grant: 1R03MH084841-01 Assay Submitter (PI): Wei Zheng NCGC Assay Overview: Alpha-glucosidase is responsible for hydrolysis of terminal, non-reducing 1,4-linked alpha-D-glucose residues with release of alpha-D-glucose. It is a lysosomal hydrolase that is required for the degradation of a small percentage (1-3%) of cellular glycogen in human. Deficiency of this enzyme results in glycogen-storage disease type II (GSDII), also referred to as Pompe disease, an autosomal recessive disorder. Structurally normal glycogen is accumulated in lysosomes and cytoplasm in affected patients, primarily in muscle tissues. Excessive glycogen storage within lysosomes may interrupt normal functioning of other organelles and leads to cellular injury. In turn, this leads to enlargement and dysfunction of the entire organ involved (eg, cardiomyopathy and muscle weakness). It has reported that the improper folding and trafficking of alpha-glucosidase resulting from the genetic mutations may account for a significant number of Pompe patients. […] We optimized this alpha-glucosidase assay in 1536-well plate format for identifying the novel small molecule inhibitors with the structures other than the sugar analogs in order to develop the new pharmacological chaperones.
NCGC Assay Protocol Summary: This is a fluorogenic enzyme assay with 4-methylumbelliferyl-alpha-D-[…] as the substrate and human alpha-glucosidase as the enzyme preparation. Upon the hydrolysis of this fluorogenic substrate, the resulting product, 1. 4-methyllumbelliferone, can be excited at 365 nm and emits at 440 nm which can be detected by a standard fluorescence plate reader. Data were normalized to the controls for basal activity (without enzyme) and 100% activity (with enzyme). In the AC50 values were determined from concentration-response data modeled with the standard Hill equation. Assay buffer: 50 mM citric acid (titrated with potassium phosphate to pH 5.0), 0.005% Tween-20, pH 5.0. (pH 5.0 is an optimal condition for this enzyme assay) 1536-well assay protocol for the human alpha-glucosidase: (1) Add 2 ul/well of enzyme (4 nM final) (2) Add 23 nL compounds in DMSO solution. The final titration was 0.7 nM to 77 uM. (3) Add 1 ul of substrate (400 uM final) (4) Incubate at room temperature for 20 min. (5) Add 2 ul stop solution (1M NaOH and 1M Glycine mixture, pH 10) (6) Detect the assay plate in a ViewLux plate reader (PerkinElmer) with Ex=365 nm and Em=440nm. Keywords: Alpha-glucosidase, Pompe Disease, pharmacological chaperone, chaperone therapy, high throughput screening, alpha-glucosidase inhibitor, MLSMR, MLSCN, NIH Roadmap, qHTS and NCGC
With `CN1CCc2nc(SC(C(=O)O)c3ccccc3)c(C#N)c(-c3cccs3)c2C1` (stereo not given), the “activity change, negative = inhibition” value is -7.98% (inactive). The result for `COc1ccccc1NC(=S)N1CCN(C(c2ccccc2)c2ccccc2)CC1` reads -6.81% (inactive). As for `S=C(NNC(=S)NC1CC2CCC1C2)NC1CC2C=CC1C2` (stereo not given), the “activity change, negative = inhibition” value was -2.79% (inactive).

Turning to `COc1ccccc1NC(=S)N1CCC(NC(=O)C23CC4CC(CC(C4)C2)C3)CC1`, the “activity change, negative = inhibition” value was 7.9% (inactive). In the case of `COc1ccc2[nH]c(C(=O)Nc3ccccc3Cl)cc2c1` it was -17.6% (inactive); in that of `COc1ccc(Br)c2c1C(=O)CC2`, 1.34% (inactive). For `c1ccc(-n2nnnc2-c2cccnc2)cc1`, the “activity change, negative = inhibition” value was 2.38% (inactive). Turning to `CCCSc1ncccc1C(=O)O`, the “activity change, negative = inhibition” value was 3.35% (inactive).

Take `Cn1c(SCC(=O)c2ccc(F)cc2)nnc1-c1ccccn1`: the “activity change, negative = inhibition” value is 4.07% (inactive). Consider `COc1ccc(Cl)cc1NC(=O)C(C)N1CCc2ccccc21` (stereo not given), for which the “activity change, negative = inhibition” value is 4.93% (inactive).

`CSc1ccc(CNCCN2CCOCC2)cc1`: the “activity change, negative = inhibition” value is 7.49% (inactive).

As for `Cc1ccccc1NC(=O)Nc1ccccc1N1CCCCC1`, the “activity change, negative = inhibition” value was -14% (inactive). For the compound `Clc1ccc(CSc2nnc3c(n2)[nH]c2ccccc23)cc1`, the “activity change, negative = inhibition” value is 7.73% (inactive). `O=C(COc1ccc(S(=O)(=O)N2CCCCC2)cc1)NCc1ccccn1`: the “activity change, negative = inhibition” value was -7.73% (inactive). For `O=C(NNS(=O)(=O)c1ccccc1C(F)(F)F)c1cc2ncc(C(F)(F)F)cc2s1`, the “activity change, negative = inhibition” value is -2.23% (inactive).

Take `CCOC(=O)C1CCN(C(=O)C2(NC(=O)Nc3cccc(F)c3)CCCCC2)CC1`: the “activity change, negative = inhibition” value was 5.94% (inactive). The result for `Cc1ccccc1-c1nc(C#N)c(NCc2ccco2)o1` reads -5.5% (inactive); that for `Cc1cccc(C(=O)N2CCC(c3nc4ccccc4s3)CC2)c1`, -3.53% (inactive); that for `COc1ccc(CN2CCN(Cc3cn(C)nc3-c3ccccc3)CC2CCO)c(C)c1C` (stereo not given), 4.33% (inactive). Take `Cc1noc(C)c1/C=N/Nc1ccc2ccccc2n1`: the “activity change, negative = inhibition” value was 8.17% (inactive). Consider `COc1cc(CNCCN(C)C)ccc1OCc1c(F)cccc1Cl`, for which the “activity change, negative = inhibition” value is 7.64% (inactive). With `Cc1ccc(C(=O)NC(=S)Nc2ccc(N3CCOCC3)cc2)cc1`, the “activity change, negative = inhibition” value was -7.85% (inactive). Take `O=C(CN1CCN(C/C=C/c2ccccc2)CC1)Nc1ccc(F)cc1F`: the “activity change, negative = inhibition” value is 2.05% (inactive). In the case of `COC(=O)c1cn(C(=O)c2ccc(Cl)cc2)c2ccccc12`, the “activity change, negative = inhibition” value was 1.26% (inactive). For the compound `O=C1/C(=C/c2cccs2)CCC1C1CCCC1` (stereo not given), the “activity change, negative = inhibition” value was -10.7% (inactive). Regarding `O=C(CCl)N(Cc1cccc([N+](=O)[O-])c1)c1cccc(Cl)c1`, the “activity change, negative = inhibition” value is 0.594% (inactive). Consider `Cc1cc(OC(=O)c2ccccc2)c([N+](=O)[O-])c(=O)[nH]1`, for which the “activity change, negative = inhibition” value is -5.1% (inactive). In the case of `CC(O)CNCCOc1cccc(Oc2ccccc2)c1` (stereo not given) it was 13.8% (inactive). With `O=C(CSc1ncn[nH]1)Nc1nc(-c2cccc([N+](=O)[O-])c2)cs1`, the “activity change, negative = inhibition” value is -24.7% (inactive).

With `Nc1ccc(C(=O)OCC(=O)NC2CCS(=O)(=O)C2)cc1[N+](=O)[O-]` (stereo not given), the “activity change, negative = inhibition” value is -4.02% (inactive). In the case of `COc1cccc(OCCCN2CCCCCC2)c1` it was 2.44% (inactive); in that of `Cc1ccc(Cl)cc1NC(=O)COC(=O)CC(C)(C)C`, -12.7% (inactive). The result for `CCC1(C)Cc2c(sc3nc(SC)[nH]c(=O)c23)CO1` (stereo not given) reads 0.866% [at 15.4 µM] (inactive).

Consider `CC1CCN(S(=O)(=O)c2ccc3ncn(CC(=O)N(C)C4CCCCC4)c(=O)c3c2)CC1`, for which the “activity change, negative = inhibition” value was 1.35% (inactive). On to `Cc1nn(-c2ccccc2)c(=O)c2noc(C)c12`, for which the activity change, negative = inhibition is -3.66% [at 15.4 µM] (inactive). On to `Cc1ccc(NNC(=O)c2c(F)cccc2Cl)cc1Cl`, for which the activity change, negative = inhibition is 1.45% [at 15.4 µM] (inactive). On to `Cc1c(C(=O)N(Cc2ccccc2)Cc2cccnc2)cnn1-c1ccc(F)cc1`, for which the “activity change, negative = inhibition” value is -2.19% (inactive). The result for `CCOC(=O)C(=CNNc1ccsc1C(=O)OC)C(=O)OCC` reads 3.25% (inactive); that for `Cc1ccc(-c2csc(-c3cc(C)on3)n2)cc1`, 2.67% (inactive); that for `CC(=O)Nc1ccc(S(=O)(=O)Nc2nccc(/C=C/c3ccccc3F)n2)cc1`, 4.07% (inactive). For the compound `CCN1CCN(C(C(=O)NC2CCCC2)c2cc3c(cc2[N+](=O)[O-])OCO3)CC1` (stereo not given), the “activity change, negative = inhibition” value is 7% (inactive). Regarding `Cc1ccc(C2CCN(C(=S)Nc3cccc(Cl)c3)C2)cc1` (stereo not given), the “activity change, negative = inhibition” value is -0.289% (inactive).

`COc1cccc(-c2ccc(SCC(=O)N3CCN(c4ccccc4)CC3)nn2)c1`: the “activity change, negative = inhibition” value is -0.133% (inactive).

In the case of `COc1ccccc1-c1c(C#N)c(N)nc2c1CCC2`, the activity change, negative = inhibition was 6.93% [at 15.4 µM] (inactive). Consider `Cc1noc(C)c1-c1nc(CSc2ccc(Cl)cc2)no1`, for which the “activity change, negative = inhibition” value was -4.19% (inactive).

As to `C/C(=N/NC(=O)c1ccn(C)n1)c1ccncc1`, the “activity change, negative = inhibition” value was -7.14% (inactive). `O=C(COC(=O)c1ccccn1)Nc1cccc2ccccc12`: the “activity change, negative = inhibition” value is -3.22% (inactive). `CC(C)CCN1CCN(Cc2ccc(C(F)(F)F)cc2)CC1CCO` (stereo not given): the “activity change, negative = inhibition” value was -11.2% (inactive). In the case of `O=C(NC(Cc1c[nH]c2ccccc12)C(=O)O)/C(=C/c1ccco1)NC(=O)c1ccccc1` (stereo not given) it was 2.81% (inactive); in that of `COc1ccccc1-n1c(=S)[nH]c2c(sc(=S)n2-c2ccc(C)cc2C)c1=O`, -8.28% (inactive). `COc1ccc(C)cc1NC(=O)NCc1ccccn1`: the “activity change, negative = inhibition” value was 10.1% (inactive). For `Cn1c(CC2Sc3ccccc3NC2=O)nnc1SCC(=O)c1ccc(Cl)cc1` (stereo not given), the “activity change, negative = inhibition” value was -4.88% (inactive). In the case of `N#Cc1ccc(Oc2ccc(C(F)(F)F)cc2NC(=O)c2ccc(F)cc2)cc1` it was -0.785% (inactive). The result for `O=C(CSc1ccc([N+](=O)[O-])cn1)Nc1ccc(N2CCOCC2)c(Cl)c1` reads -3.22% (inactive). In the case of `C/C(=N/O)c1ccc(N2C(=O)C3C4C=CC(C3C2=O)C2C3C(=O)N(c5ccc(/C(C)=N/O)cc5)C(=O)C3C42)cc1` (stereo not given) it was 10.2% (inactive); in that of `CC(=O)c1ccc(N=C2SCCCN2C(=O)C2CCCCC2)cc1`, -10.5% (inactive); in that of `O=C(NNC(=S)NC(=O)c1cn(-c2ccccc2)nc1-c1ccccc1)c1ccncc1`, -1.89% (inactive). For the compound `COc1ccc(C)cc1NC(=S)Nc1ccccc1SC`, the “activity change, negative = inhibition” value is 4.13% (inactive). Regarding `Cc1ccc(S(=O)(=O)NC(=O)N2CCCN(Cc3ccc(F)cc3)CC2)cc1`, the “activity change, negative = inhibition” value is 1.35% (inactive). On to `Cc1ccc(/C=N/NC(=O)CN2CCN(Cc3ccccc3)CC2)s1`, for which the activity change, negative = inhibition was -2.78% [at 15.4 µM] (inactive). For the compound `CCS(=O)(=O)c1ccc(O)c(NC(=O)COc2ccc(Cl)cc2)c1`, the “activity change, negative = inhibition” value was -0.357% (inactive).

With `CCc1nc2ccccc2c(C(=O)NCc2ccc(OC)cc2)c1C`, the “activity change, negative = inhibition” value is -0.62% (inactive). Turning to `CCc1ccc(CN(C)C(=O)CCc2nnc(-c3ccc(-c4ccccc4)cc3)o2)nc1`, the “activity change, negative = inhibition” value was -8.54% (inactive).

For `CN(C)c1ccc(C=NCCc2ccc(S(N)(=O)=O)cc2)cc1`, the “activity change, negative = inhibition” value was 4.96% (inactive). In the case of `COc1ccc(CN2CCC(c3nc4ccc(Cl)cc4[nH]3)CC2)cc1`, the “activity change, negative = inhibition” value is 5.4% (inactive). For the compound `Cc1ccccc1CSc1nnc(-c2ccccc2)c(=O)[nH]1`, the “activity change, negative = inhibition” value was 0.989% (inactive). `CCC(=O)OCCNc1nc(-c2ccccc2)nc2ccccc12`: the “activity change, negative = inhibition” value was -7.1% (inactive). For the compound `NNC(=O)c1cnn(-c2ccccc2)c1C(F)(F)F`, the “activity change, negative = inhibition” value is 3.92% (inactive).

Take `Cc1ccc(CN(Cc2cccnc2)C(=S)Nc2cccc(Cl)c2C)cc1`: the “activity change, negative = inhibition” value is 6.23% (inactive). On to `CCOc1cc2c(Cl)ncnc2c(OCC)c1OCC`, for which the “activity change, negative = inhibition” value was -5.72% (inactive).
